Records with an inconclusive call do not appear. Some compounds were tested as several samples or in several runs, with calls that do not always agree. Calls of active or inactive are those of the source. The call rests on the fitted dose curve; in most records, active means well fitted curve in the direction sought with a large enough effect; inconclusive means small, poorly fitted or top-dose-only effect, or another doubt; inactive means no such curve, though single readings can be large; an effect the other way counts as inactive or inconclusive.
Assays:
[1] = target: Calcium and integrin-binding protein 1 (Homo sapiens) (UniProt Q99828); experiment: Primary qHTS for Identification of Calcium Integrin Binding Protein 1 (CIB1) Competitor (AID 1508620)
Calcium and integrin-binding protein 1 (Homo sapiens), sequence (Q99828 whole entry, looked up): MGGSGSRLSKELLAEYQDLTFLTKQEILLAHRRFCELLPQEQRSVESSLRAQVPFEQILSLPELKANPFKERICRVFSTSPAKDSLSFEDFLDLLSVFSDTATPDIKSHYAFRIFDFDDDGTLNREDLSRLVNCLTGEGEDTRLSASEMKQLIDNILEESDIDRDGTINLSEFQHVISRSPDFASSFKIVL
In short: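 Fluorescence polarization competition: GST-tagged CIB1 (1 uM final) preincubated with compound 15 min at room temperature, then FITC-labelled alphaIIb peptide (100 nM final) added. After 15 min at room temperature, polarization read at Ex 480/Em 540.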

[2] = Primary qHTS for inhibitors of nuclear receptor binding SET domain protein 2 (NSD2) in an isogenic RCH-ACV NSD2 p.E1099K mutant (9B) (AID 1645876); further: nearly all actives have a fitted effect of over 70% in size
[3] = Primary qHTS for inhibitors of nuclear receptor binding SET domain protein 2 (NSD2) in an RCH-ACV wild type WT cells (2C) (AID 1645877); further: nearly all actives have a fitted effect of over 70% in size
On the % scale 0 is the no-effect control and ±100 the full control effect; potency means the concentration at half of the fitted maximal effect.

Row | Structure (SMILES) | Potency [1] | Potency [2] | Potency [3] | activity change, negative = viability loss [2] | activity change, negative = cell killing [3]
1 | COc1cc(C(C)C)c(Oc2cnc(N)nc2N)cc1I | inactive | 16.3 µM (active) | 16.3 µM (active) |  | 
2 | C=C1C(=O)OC2/C=C(\CO)CC/C=C(\C=O)C(O)C(OC(=O)C(C)CC)C12 (stereo not given) | inactive | 5.67 µM (active) | 2.01 µM (active) |  | 
3 | CCCCOC(=O)NS(=O)(=O)c1sc(CC(C)C)cc1-c1ccc(Cn2ccnc2)cc1 | inactive | 23.5 µM (active) | 20.9 µM (active) |  | 
4 | Cc1ccc(CNc2ncnc3ccc(-c4ccc(CO)o4)cc23)o1 | inactive | 2.58 µM (active) | 2.3 µM (active) |  | 
5 | Cn1c(=O)c2c(ncn2Cc2ccc(C(C)(C)C)cc2)n(C)c1=O | inactive | 6.49 µM (active) | 7.28 µM (active) |  | 
6 | C=C1C(=O)OC2/C=C(\COC(C)=O)CC/C=C(\C=O)CC(OC(=O)CC(C)C)C12 (stereo not given) | inactive | 2.24 µM (active) | 1.59 µM (active) |  | 
7 | Cc1cc2c(cc1N1C(=O)c3cccc4c(CCCO)ccc(c34)C1=O)n(C)c(=O)n2C | inactive | 0.858 µM (active) | 0.608 µM (active) |  | 
8 | CC1CCCC[C@H]2C(=O)C=C[C@H](O)[C@@H]2CC(=O)O1 (stereo not given in full) | 28.2 µM (active) | 3.25 µM (active) | 2.05 µM (active) |  | 
9 | COC(=O)C[C@H]1[C@]2(C)C3=C(C)[C@H](c4ccoc4)C[C@H]3O[C@@H]2[C@H](O)C2[C@](C)(C(=O)OC)C=CC(=O)[C@@]21C (stereo not given in full) | inactive | inactive | inactive |  | 
10 | C[C@@H]1COCCN1c1cc(=O)n2c(n1)N(Cc1cncc(Cl)c1)[C@H](C(F)(F)F)CC2 | inactive | 6.51 µM (active) | 6.51 µM (active) and inactive |  | 
11 | CC(=O)CC(=O)Nc1ccc(Cl)c(C(F)(F)F)c1 | inactive | 20.5 µM (active) | 10.3 µM (active) |  | 
12 | COc1cc([C@H]2O[C@H](c3cc(OC)c4c(c3)OCO4)[C@H](C)[C@H]2C)cc(OC)c1OC | inactive | 3.55 µM (active) | 3.55 µM (active) |  | 
13 | C=C1C(=O)O[C@@H]2[C@H]1CC[C@H](C)C(CCC(=O)O)C2(C)O (stereo not given in full) | inactive | 18.3 µM (active) | 12.9 µM (active) |  | 
14 | CN(C)CCC(CSc1ccccc1)Nc1ccc(S(=O)(=O)NC(=O)c2ccc(N3CCN(Cc4ccccc4-c4ccc(Cl)cc4)CC3)cc2)cc1[N+](=O)[O-] (stereo not given) | inactive | 0.916 µM (active) | 0.515 µM (active) |  | 
15 | C=C1C(=O)O[C@H]2C1CCC(C)=C1C(=O)C=C(C)[C@@]12O (stereo not given in full) | inactive | 20.5 µM (active) | 12.9 µM (active) |  | 
16 | C=C1CC2OC(=O)C(=C)C2C(O)/C=C(\C)CCC1O (stereo not given) | inactive | 18.3 µM (active) | 16.3 µM (active) |  | 
17 | CCn1c(-c2nonc2N)nc2c(C#CC(C)(C)O)ncc(OCC3CCCNC3)c21 (stereo not given) | inactive | 1.03 µM (active) | 1.45 µM (active) |  | 
18 | C=C(C)C(=O)O[C@H]1[C@H]2C(=C)C(=O)O[C@@H]2C[C@@H](C)[C@@H]2O[C@@H]2C(=O)[C@](C)(O)[C@@H]1OC(=O)C(=C)C | inactive | 1.78 µM (active) | 1.26 µM (active) |  | 
19 | Nc1c(S(=O)(=O)c2ccccc2)c2nc3ccccc3nc2n1-c1ccc(F)cc1 | inactive | inactive | inactive |  | 
20 | CC(=O)OC1CC(C)(C(=O)O)CC2C3=CC(=O)C4C5(C)CCC(OC6OC(C(=O)O)C(O)C(O)C6OC6OC(C(=O)O)C(O)C(O)C6O)C(C)(C)C5CCC4(C)C3(C)CCC12C (stereo not given) | inactive |  |  | -3.77% [at 9.23 µM] (inactive) | -8.59% [at 9.23 µM] (inactive)
21 | CC(=O)O[C@]1(C(C)=O)CC[C@H]2[C@@H]3CCC4=CC(=O)CCC4=C3[C@@H](c3ccc(N(C)C)cc3)C[C@@]21C | inactive | 23 µM (active) | 23 µM (active) |  | 
22 | O=C1Nc2ccccc2-c2nc3ccccc3c(=O)n2-c2c(O)cccc21 | inactive | inactive | inactive |  | 
23 | C#CCCCn1cc(-c2cccc3c2N[C@H](C)CC(=O)N3)cn1 | inactive | 23 µM (active) | 14.5 µM (active) |  | 
24 | C=C1C(=O)OC2/C=C(/C)C3=CC(=O)C(C)(CC(OC(=O)/C(C)=C/COC(C)=O)C12)O3 (stereo not given) | inactive | 1.12 µM (active) | 0.399 µM (active) |  | 
25 | C[C@@H]1CC[C@@]23CC[C@]4(C)[C@@](C=CC5[C@@]6(C)CC[C@H](O)C(C)(C)C6CC[C@]54C)(OC2=O)C3[C@H]1C (stereo not given in full) | inactive | inactive | inactive |  | 

Source: PubChem BioAssay (NCATS)
